PubChem BioAssay (NCI)
The panel holds about 83,000 compounds, 20% with a hit somewhere; the sample as a whole holds those more often.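 Growth was measured after 48 h exposure to one concentration of compound in 96-well plates. Values under 10 count as active.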 Values without a mark were called inactive. Active and inactive are the calls of the source.

Test system: OVCAR-3 ovarian
Assay: NCI-60 one-dose screen, 48 h (100 = growth as untreated, 0 = no growth, -100 = all killed)
Settings: 10 µM unless noted
Method: Growth inhibition of the OVCAR-3 human tumor cell line is measured as a screen for anti-cancer activity. Cells are grown in 96 well plates and exposed to the test compound for 48 hours. Compounds are tested at a single concentration, which is 10^-5 M for most compounds. The reported endpoint is percent growth (GI% or GIPRCNT), where numbers from 0 - 100% represent growth inhibition, and numbers from -100% - 0 represent cell death. For example, a value of 40 represents 60% growth inhibition. A value of 0 means no net growth occurred over the course of the experiment. A value of -40 indicates 40% of cells at the beginning of the experiment died by the end of the experiment. A value of -100 means all cells are dead at the end of the experiment.
NCI-60 Human Tumor Cell Lines Screen was performed using the standard one-dose NCI protocol, which is described in more detail at https://dtp.cancer.gov/discovery_development/nci-60/default.htm.
Compounds with GIPRCNT values below 10 were considered active. Activity score was based on GIPRCNT using the following formula: […]
Score is 0 for GIPRCNT values of 100 or above, 50 for GIPRCNT values of 0, and 100 for GIPRCNT values of -100.

| SMILES | growth |
| --- | --- |
| Cc1cc(N)c2cc(NC(=O)/C=C\c3ccccc3Cl)ccc2n1 | -90.2% (active) |
| O=[N+]([O-])/C(=C/C=C/c1ccccc1)c1ccccc1 | 1.93% (active) |
| O=[N+]([O-])c1ccc(S(=O)(=O)N2CCN(C3=NS(=O)(=O)c4ccccc4N3c3ccccc3)CC2)cc1 | 94.4% |
| COc1ccc(/C=C2\COc3ccc(O)cc3C2=O)c(OC)c1OC | 57.2% |
| O=C(CN1C(=O)CCC1=O)Nc1ncc(Cc2ccc(F)cc2)s1 | 103% |
| C#Cc1ccc(NC(=O)c2ccc(/C=C/C(=O)c3nccn3C)cc2)cc1 | -86% (active) |
| CCCCNc1ccc(C#N)c(OCCN(CC)CC)c1 | 109% |
| N#CCSc1nnc2n(Cc3ccccc3)c(=O)c3c4c(sc3n12)CCCC4 | 98.5% |
| C=C(C)[C@@H]1CC[C@]2(C(=O)OC)CC[C@]3(C)[C@H](CC[C@@H]4[C@@]5(C)C/C(=C/NC(N)=S)C(=O)C(C)(C)[C@@H]5CC[C@]43C)[C@@H]12 | 88.5% |
| N#Cc1cccc(F)c1 | 126% |
| COc1ccc(C(=O)Nc2ncc(Cc3cccc(Cl)c3)s2)cc1OC | 7.51% (active) |
| COC(=O)CNC(=O)[C@H](Cc1ccccc1)NCc1ccncc1 | 113% |
| C#CCOc1cccc(Nc2ncnc3c(NC(=O)C=C)cccc23)c1 | 10.9% |
| O=C(/C=C/c1cccs1)c1ccc(Cl)nc1 | 116% |
| Oc1c(Cl)cc(Cl)c2ccc(Cn3cc(-c4cc(C(F)(F)F)cc(C(F)(F)F)c4)nn3)nc12 | -4.28% (active) |
| COc1cc2c(c(OC)c1OC)CCC(c1cccc(C(=O)Nc3cccc(Br)c3)c1)O2 (stereo not given) | 74.7% |
| CC1(C)CC[C@]2(C(=O)O)CC[C@]3(C)C(=CC[C@@H]4[C@@]5(C)C/C(=C/O)C(=O)C(C)(C)[C@@H]5CC[C@]43C)[C@@H]2C1 | 21% |
| N#CC1=C(N)Oc2c(sc3c(Br)cccc23)C1c1ccc(F)cc1 (stereo not given) | 9.66% (active) |
| O=C1COCCN1c1ccc(Nc2nc(Cl)nc(OCc3cn(Cc4ccccc4)nn3)n2)cc1 | 89.4% |
| CCOC(=O)c1ccc2[nH]c(O)c(C(=Nc3ccc(N(C)C(=O)CN4CCN(C)CC4)cc3)c3ccccc3)c2c1 | -76.5% (active) |

| SMILES | growth |
| --- | --- |
| CCCCCCNC(=O)Oc1ccc(/C(=C(/C)Cc2ccc(OC)cc2)c2ccc(OCCCN(C)C)cc2)cc1 | 55.9% |
| CCOC(=O)c1c(C)nc2c(c1N)CC(=O)N2Cc1cc(F)cc(Cl)c1 | 93.8% |
| O=C1C(Cl)=C(Nc2ccc(O)cc2)C(=O)N1Cc1ccc(Cl)cc1 | 40.8% |
| Nc1c(C(=O)Nc2ccncc2)sc2nc3c(cc12)CCCCCC3 | 104% |
| CCNc1nc(-c2ccc(Cl)c(OC)c2)c(-c2ccnc(NCCCNS(=O)(=O)c3ccc(Cl)cc3)n2)s1 | 81.2% |
| COc1ccc(N2CCC(=O)NC2=S)cc1 | 109% |
| CCOC(=O)c1cnc2ccccc2c1Cl | 106% |
| CN1CCN(Cc2ccc(NC(=O)c3cncc(C#Cc4cnc(N)c5ccccc45)c3)cc2C(F)(F)F)CC1 | -87.6% (active) |
| CN1CCN(c2ccc(C(=O)Nc3cccc(C#Cc4cccc5[nH]nc(N)c45)c3)cc2C(F)(F)F)CC1 | -17.9% (active) |
| COc1ccc(NC(=O)c2sc3nc(C)c(C(=O)/C=C/c4cccc(OC)c4)cc3c2N)cc1 | -18.4% (active) |
| C=C1C(=O)O[C@H]2[C@H]1CC/C(COC(=O)CSCCSCC(=O)OC/C1=C/CC[C@@]3(C)O[C@H]3[C@H]3OC(=O)C(=C)[C@@H]3CC1)=C\CC[C@@]1(C)O[C@@H]21 | -12.1% (active) |
| O=C(/C=C/c1ccc(Cl)cc1)c1cccc(Nc2nc(Nc3ccccc3)nc(Nc3ccccc3)n2)c1 | 84.7% |
| Cc1cccnc1NC(=S)Nc1ncccc1C | 100% |
| COc1cc(-c2cc(-c3cccs3)c(C#N)c(N3CCOCC3)n2)cc(OC)c1OC | 149% |
| CN(C)c1ccc(Nc2cc(-c3cccc(OC(F)(F)F)c3)nc3ccc(N4CCCC4)cc23)cc1 | -49.7% (active) |
| O=C1CC(N2C(=O)/C(=C/C(Cl)=C\c3ccc([N+](=O)[O-])cc3)SC2=S)C(=O)N1c1ccc(Cl)cc1 (stereo not given) | -35.4% (active) |
| COc1ccc(-c2cc(-c3ccc(Cl)cc3)c(C#N)c(=O)n2CCCCC(=O)Nc2ccccc2N)cc1 | 69.5% |
| CN(C)Cc1ccc(NC(=O)c2cncc(C#Cc3cnc(N)c4ncccc34)c2)cc1F | 87.9% |
| C=C1C(=O)O[C@H]2[C@H]1CC/C(COC(=O)NCc1cc[nH]c1)=C\CC[C@@]1(C)O[C@@H]21 | 16.6% |
| COc1ccc(/C=N/C2=C(C#N)C(c3cccc(Cl)c3)c3c(ccc4ccccc34)O2)cc1 (stereo not given) | 12.5% |
